High-throughput results (PubChem BioAssay)
This is a sample that favours compounds with a hit; in the whole collection about 6.9% have one here.
KB-V1 cytotox = kills drug-selected multidrug resistant KB-V1 cells; 3.4% of 400,000 active; Potency, µM (titrated, usually from 46.1 µM), usual class: cytotoxic; KB-V1 MDR cells viability, CellTiter-Glo, 72 h; AID 1347076; also: potency is read from the fitted curve at half-maximal effect; % is scaled to controls: 0 for no effect and ±100 for the full control effect; nearly all actives have a fitted effect of over 60% in size
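Luminescent ATP read-out (CellTiter-Glo, 10 min) measures survival of drug-selected KB-V1 MDR cells after 72 h, 37 degrees C compound exposure. Medium: phenol-red-free DMEM, 10% FBS. Values from fitted concentration-response curves.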
KB-3-1 tox = kills parental KB-3-1 adenocarcinoma cells; AID 1347075; Potency, µM (top dose mostly 46.1 µM), hits mostly cytotoxic; 1.4% of 400,000 active; KB-3-1 viability, CellTiter-Glo ATP luminescence, 72 h; also: potency is read from the fitted curve at half-maximal effect; % is scaled to controls: 0 for no effect and ±100 for the full control effect; nearly all actives have a fitted effect of over 60% in size
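Screening of KB-3-1 cells (DMEM, 10% FBS, phenol-red free) ran from lowest to highest compound concentration; after 72 h at 37 °C viability was read luminescently and curves fitted.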
ASM inhibitor = inhibitors of human secretory acid sphingomyelinase | P17405 | placental ASM, HMU-PC fluorogenic substrate, 60 min | Potency, µM (highest dose often 57.5 µM), without a hit: at the highest dose activity change, negative = inhibition, actives largely listed as inhibitors | 0.006% of 340,000 active; also: potency is read from the fitted curve at half-maximal effect
Target sequence (P17405 47-631 limits assumed): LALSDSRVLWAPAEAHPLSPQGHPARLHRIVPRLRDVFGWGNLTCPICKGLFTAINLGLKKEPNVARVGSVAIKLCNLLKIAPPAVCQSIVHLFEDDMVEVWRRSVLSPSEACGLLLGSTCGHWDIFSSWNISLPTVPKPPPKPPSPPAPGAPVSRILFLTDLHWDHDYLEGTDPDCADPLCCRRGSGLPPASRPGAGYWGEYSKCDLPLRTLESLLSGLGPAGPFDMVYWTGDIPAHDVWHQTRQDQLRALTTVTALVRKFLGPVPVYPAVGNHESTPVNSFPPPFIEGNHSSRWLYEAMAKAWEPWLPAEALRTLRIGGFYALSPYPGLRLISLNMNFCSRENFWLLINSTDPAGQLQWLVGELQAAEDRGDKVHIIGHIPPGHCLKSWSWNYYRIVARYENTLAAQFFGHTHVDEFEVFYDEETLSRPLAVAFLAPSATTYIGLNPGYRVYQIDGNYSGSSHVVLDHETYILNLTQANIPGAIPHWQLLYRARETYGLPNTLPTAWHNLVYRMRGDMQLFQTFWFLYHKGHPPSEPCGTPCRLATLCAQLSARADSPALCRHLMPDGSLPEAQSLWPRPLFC
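Human placenta-derived ASM preincubated with compound 10 min at room temperature, then reacted with 9 uM (final) fluorogenic HMU-PC substrate for 60 min at 37 C. Stop solution raises pH to 10; fluorescence read at Ex 386/Em 447 nm.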
MCF10A rerep = DNA re-replication induction in MCF 10a cells. MCF 10A DNA re-replication, Hoechst nuclear intensity, 48 h. AID 624296. Potency, µM (highest dose often 46.1 µM), for inactives: at the top dose activity, positive = re-replication, usual class: activators. 2.9% of 350,000 active; also: potency is read from the fitted curve at half-maximal effect; % of control where 0% means no effect; nearly all actives have a fitted effect of over 50% in size
SW480 rerep = DNA re-replication induction in SW480 cells | SW480 DNA re-replication, Hoechst DNA content imaging, 48 h | Potency, µM (doses to about 46.1 µM), for inactives: top-dose re-replication activation, most hits filed as activators | 1.8% of 340,000 active | AID 624297; also: potency is read from the fitted curve at half-maximal effect; % of control where 0% means no effect; nearly all actives have a fitted effect of over 55% in size
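Quantitative HTS format with DMSO vehicle controls; 48 hr drug incubation at 37 C, then 40 min Hoechst staining and scanning imager measurement at 405 nm excitation.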
Giardia killer = Giardia lamblia killing | 0.15% of 340,000 active | activity change, % at 7.66 µM, hits read low | Giardia lamblia trophozoite viability; in the data active = activity change below about -80%; inconclusive = between about -30% and that limit;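 also: parasites exposed to compound for two days anaerobically before the ATP read; % is scaled to controls: 0 for no effect and ±100 for the full control effect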
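Killing of trophozoites was scored by loss of ATP luminescence after a 48 hrs anaerobic exposure to compounds at 37 deg C, using 100 cells per well.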
An asterisk follows results filed as active; i = inactive; ? = inconclusive; · = not tested or not shown; ! = not active in a repeat. Unless noted, calls follow the shape of the dose curve; as a rule, active = well fitted curve in the direction sought with a large enough effect; inconclusive = small, poorly fitted or top-dose-only effect, or another doubt; inactive = no such curve, though single readings can be large; an effect the other way counts as inactive or inconclusive.

SMILES	KB-V1 cytotox	KB-3-1 tox	ASM inhibitor	MCF10A rerep	SW480 rerep	Giardia killer
O=C(NCc1ccccc1Cl)c1ccc2c(c1)N(Cc1ccccc1)CCS2	i	?	·	·	·	·
C[C@H](CO)N1C[C@H](C)[C@H](CN(C)Cc2ccncc2)Oc2ccc(NC(=O)Nc3ccc(C(F)(F)F)cc3)cc2CC1=O	i	6.5µM*	-16%	?	?	0
COc1ccccc1C(=O)NNC(=O)CN(C)S(=O)(=O)c1ccc(Cl)cc1	?	i	·	·	·	·
Cn1cc(CN2CCCC(C(=O)c3cc(F)ccc3F)C2)c2ccccc21 (configuration not stated)	i	i	2%	-23%	0%	-3
Cc1cccc(/C=C/c2onc(C)c2S(=O)(=O)N2CCC(C(=O)N3CCC(C)CC3)CC2)c1	?	16µM*!	-3%	?	13%	-4
CCc1cc2c(=O)[nH]c(N3CCCC3)nc2s1	i	i	21%	0%	?	-17
CC1(C)CC(N2CCCCC2)=CC(=[N+]2CCCCC2)C1	i	5.8µM*	7%	24%	-9%	-18
COc1ccc(NC(=S)N(CCC(C)C)C2CCN(C(C)C)CC2)cc1Cl	i	i	4%	?	21µM*	-25
COc1ccc(-c2cc(C(F)(F)F)n3nc(C(=O)NCCN4CCOCC4)cc3n2)cc1	i	i	i	-7%	-5%	8
CN(C)c1ccc(NC(=O)Nc2cccc(Cl)c2)cc1	13µM*	i	-3%	-2%	-1%	-23
CC(Cc1cccs1)NC(=S)Nc1ccc(Cl)cc1 (configuration not stated)	i	i	-4%	21µM*	5%	4
COc1ccc(N=C2NC(=O)/C(=C/c3ccc(O)c(OC)c3)S2)cc1	?	?	-14%	?	23µM*	-9
Cc1cc(C)c(Cc2c(C)nc3c(C(=O)NCc4ccco4)cnn3c2C)c(C)c1	2.9µM*	21µM*	-26%	?	-3%	3
CC(C)Oc1ccc(C(=O)NC2(C(F)(F)F)NC(=O)N(CCCc3ccccc3)C2=O)cc1 (configuration not stated)	9.2µM*	?	-14%	14%	?	1
COc1ccccc1C(c1nnnn1CCc1ccccc1)N1CCCCCC1 (configuration not stated)	16µM*	i	0%	?	?	-20
Cc1ccc(S(=O)(=O)NCCSc2nnnn2-c2ccc(Cl)c(C(=O)O)c2)cc1	?	i	·	·	·	·
CN1CCN(C2=Cc3ccccc3Sc3cc(F)ccc32)CC1	?	?	-2%	-2%	-6%	-1
Cn1c(CCCOc2ccc(Cl)cc2Cl)nnc1SCC(=O)Nc1ccc(F)c(Cl)c1	i	i	-2%	23µM*	12%	21
O=C(NC(NNc1ccc([N+](=O)[O-])cc1)(C(F)(F)F)C(F)(F)F)c1ccc(Cl)cc1	i	i	?	15µM*	4%	4
c1ccc2nccnc2c1	?	4.6µM*	·	·	·	·
COc1cccc2cc(C(=O)NCCc3c(C)[nH]c4ccc(Br)cc34)c(=O)oc12	i	i	·	·	·	·
Cc1nnsc1C(=O)N/N=C/c1c(F)cccc1Cl	i	i	-2%	-2%	-7%	13
Cc1ccc(N(CC(=O)NCCSc2ccccc2)S(=O)(=O)c2ccc(F)cc2)cc1	i	i	·	·	·	·
O=C(Cn1cccc1C(=O)c1ccccc1)NCc1ccccc1	23µM*	i	5%	10%	2%	7
CCCn1nc(NC(=O)c2cccs2)c2cc3ccccc3nc21	?	i	184%	5.8µM*	15µM*	-1
SMILES	KB-V1 cytotox	KB-3-1 tox	ASM inhibitor	MCF10A rerep	SW480 rerep	Giardia killer
CC(=O)Nc1ccc(C(=O)N2CCCC(c3cc(C(=O)Nc4ccccc4)no3)C2)cc1 (configuration not stated)	i	i	·	·	·	·
COc1ccccc1OCC(=O)N/N=C/c1cccc2cccnc12	i	i	-2%	13%	?	17
COCCn1c(C)cc(C2=NNC(=Nc3ccccc3F)SC2)c1C	12µM*	18µM*	-1%	19%	5%	-13
CN(C)CCNC(=O)C(=O)Nc1ccc2c(c1)N(S(=O)(=O)c1cccs1)CCC2	?	6.5µM*	2%	?	18µM*	-12
Cc1ccc2c(c1)-c1nc(-c3ccc4c(c3)NC(=O)CO4)cc(-c3ccc(Cl)cc3)c1CO2	i	i	·	·	·	·
CN(C)CCCN(C(=O)/C=C/c1cccs1)c1nc2c(F)cccc2s1	?	?	-5%	26µM*	?	-7
Cc1ccc(NC(=O)CN(C)C(=O)c2cccnc2Nc2cccc(C(F)(F)F)c2)cc1	?	?	-22%	?	?	5
COc1ccc(CCNC(=O)C2CC(=O)N(c3ccc(C(C)(C)C)cc3)C2)cc1OC (configuration not stated)	i	i	-4%	0.58µM*	-2%	14
Cc1ccc(F)c(C2C3C=CCC(c4ccccc4)C3C(=O)N2Cc2ccccc2)c1 (configuration not stated)	·	·	·	·	·	0
CC(C)N1C(=O)/C(=C\c2nc3ccccc3c(=O)[nH]2)c2ccccc21	i	18µM*	32µM*	?	?	-3
O=C(CNCc1ccccc1)Nc1ccccc1-c1ccccc1	i	i	2%	23µM*	-3%	11
COc1ccc(-c2cc(C)no2)cc1S(=O)(=O)N(C)c1ccc(C)cc1	8.2µM*	?	1%	7.3µM*	-5%	-10
COc1ccc(N(C)S(=O)(=O)c2cccc(C(=O)N3CCN(c4cccc(C)c4C)CC3)c2)cc1	i	16µM*	-9%	12%	28%	-30
COC(=O)c1ccc(Nc2ccc3nonc3c2[N+](=O)[O-])cc1	?	i	-4%	?	?	-93*
CCSc1nnc(NC(=O)CSc2nc3c(c(=O)n2CC)SC(C)C3)s1 (configuration not stated)	2.6µM*	6.5µM*	0%	10%	-2%	-20
CCCc1c(-c2ccc(Cl)cc2)ncn1Cc1cccc(-c2ccccc2)c1	?	16µM*	·	·	·	·
O=C(C[n+]1ccccc1)N/N=C/c1cc(Br)cc(Br)c1O	i	i	-2%	?	?	10
CCc1ccccc1S(=O)(=O)Cc1ccc(C(=O)NCCc2ccc(Cl)cc2)o1	?	i	·	·	·	·
